Source: article PMC5540273 (PLoS ONE, 2017)

Columns and labels:
Settings in all cases: concentration: 1 μM, replicates: in singlicate; n = 1
[1] = system: T1, PRKR
T1 construct: gene EIF2AK2

[2] = system: PRKX
[3] = system: PRP4
[4] = system: T2, PYK2
T2 construct: gene PTK2B

[5] = system: QSK
[6] = system: RAF1
[7] = system: RET
[8] = system: RIOK1
[9] = system: RIOK2
[10] = system: RIOK3
[11] = system: RIPK1
[12] = system: RIPK2
[13] = system: RIPK4
[14] = system: RIPK5
[15] = system: ROCK1
[16] = system: ROCK2
[17] = system: ROS1
[18] = system: RPS6KA4(Kin.Dom.1-N-terminal)
[19] = system: RPS6KA4(Kin.Dom.2-C-terminal)
[20] = system: RPS6KA5(Kin.Dom.1-N-terminal)
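Note: KINOMEscan kinase panel screen.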

| SMILES | %Inh [1] | %Inh [2] | %Inh [3] | %Inh [4] | %Inh [5] | %Inh [6] | %Inh [7] | %Inh [8] | %Inh [9] | %Inh [10] | %Inh [11] | %Inh [12] | %Inh [13] | %Inh [14] | %Inh [15] | %Inh [16] | %Inh [17] | %Inh [18] | %Inh [19] | %Inh [20] |
| --- | --- | --- | --- | --- | --- | --- | --- | --- | --- | --- | --- | --- | --- | --- | --- | --- | --- | --- | --- | --- |
| COc1ccc(-c2oc3ncnc(N)c3c2-c2ccc(OC)cc2)cc1 [SB-589132] | 0% | 3% | 64% | 7% | 6% | 44% | 11% | 0% | 0% | 0% | 2% | 28% | 1% | 0% | 41% | 0% | 0% | 0% | 0% | 0% |
| COC(=O)c1c(-c2ccccc2)c2cc(Cl)ccc2c(=O)n1Cc1ccc(S(C)(=O)=O)cc1 | 0% | 16% | 1% | 0% | 0% | 49% | 2% | 0% | 29% | 0% | 0% | 0% | 13% | 4% | 6% | 0% | 0% | 0% | 5% | 8% |
| Cl.O=S(=O)(c1cccc(F)c1)c1ccc(Nc2ncnc3cc(Br)sc23)cc1Cl [GSK306886] | 0% | 24% | 13% | 0% | 0% | 10% | 97.9% | 9% | 3% | 22% | 29% | 42% | 0% | 16% | 9% | 14% | 12% | 16% | 0% | 0% |
| Nc1nc(-c2ccc3c(N)n[nH]c3c2)cc(N2CCCCC2)n1 [GSK2228768] | 6% | 35% | 0% | 0% | 0% | 7% | 1% | 64% | 9% | 28% | 0% | 0% | 7% | 0% | 0% | 0% | 6% | 4% | 0% | 6% |
| CS(=O)(=O)CCNCc1ccc(-c2ccc3ncnc(Nc4ccc(OCc5ccccc5)c(Cl)c4)c3c2)o1.Cl [GW574783] | 0% | 17% | 12% | 0% | 2% | 19% | 0% | 32% | 6% | 0% | 9% | 79% | 0% | 0% | 22% | 21% | 0% | 32% | 0% | 28% |
| COc1cc2ncnc(Nc3ccc(OCc4ccccc4Br)c(Cl)c3)c2cc1OC.Cl [GI261590] | 0% | 0% | 0% | 32% | 0% | 21% | 14% | 29% | 0% | 10% | 0% | 86% | 7% | 0% | 16% | 27% | 4% | 9% | 0% | 0% |
| COc1ccc(NC(=O)Nc2ccc(C)c(-c3ccc(C(=O)Nc4ccncc4)cc3)c2)cc1 [GSK1398475] | 0% | 10% | 19% | 3% | 0% | 50% | 0% | 31% | 0% | 8% | 16% | 2% | 1% | 0% | 0% | 0% | 0% | 0% | 0% | 0% |
| COc1ccc(NC(=O)c2ccc(-c3cc(-c4nnc(C)o4)ccc3C)cc2)cc1 [GW595885] | 0% | 5% | 18% | 0% | 21% | 6% | 28% | 12% | 0% | 0% | 0% | 0% | 9% | 0% | 10% | 13% | 0% | 0% | 0% | 12% |
| Nc1n[nH]c2nnc(-c3ccccc3)cc12 [SB-517389] | 0% | 0% | 33% | 0% | 0% | 6% | 88% | 26% | 0% | 0% | 0% | 17% | 17% | 0% | 0% | 0% | 0% | 4% | 38% | 5% |
